Measurements reported in PubChem BioAssay (NCI).
Compounds without any hit were thinned out: in the full panel of roughly 83,000, 20% have a hit.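 Values shown are percent growth following 48 h exposure of cells in 96-well plates to a single concentration of compound; below 10 was considered active.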 The source made the active and inactive calls.

Key:
Assay in all cases: NCI-60 one-dose screen, 48 h (100 = growth as untreated, 0 = no growth, -100 = all killed)
HCT-15 colon = conditions: 10 µM unless noted
HT29 colon = conditions: 10 µM unless noted
SNB-75 CNS = conditions: 10 µM unless noted
SNB-19 CNS = conditions: 10 µM unless noted
U251 CNS = conditions: 10 µM unless noted
PC-3 prostate = conditions: 10 µM unless noted
SK-MEL-5 melanoma = conditions: 10 µM unless noted
UACC-62 melanoma = conditions: 10 µM unless noted
LOX IMVI melanoma = conditions: 10 µM unless noted
SK-MEL-28 melanoma = conditions: 10 µM unless noted
SK-MEL-2 melanoma = conditions: 10 µM unless noted
EKVX NSCLC = conditions: 10 µM
SN12C renal = conditions: 10 µM unless noted
UO-31 renal = conditions: 10 µM unless noted
TK-10 renal = conditions: 10 µM unless noted
ACHN renal = conditions: 10 µM unless noted
CCRF-CEM leukemia = conditions: 10 µM
MOLT-4 leukemia = conditions: 10 µM unless noted
CAKI-1 renal = conditions: 10 µM unless noted
A498 renal = conditions: 10 µM unless noted

Measured: growth

CCOc1ccccc1/C=N\N=C(N/N=C/c1ccccc1OCC)N/N=C/c1ccccc1OCC
active: HT29 colon -1.15% | PC-3 prostate 3.92% | SK-MEL-5 melanoma -52.6% | LOX IMVI melanoma 8.71% | SK-MEL-2 melanoma 4.07% | UO-31 renal -8.3% | ACHN renal 9.67%
inactive: HCT-15 colon 13.5% | SNB-75 CNS 22.3% | SNB-19 CNS 21.7% | U251 CNS 13.4% | UACC-62 melanoma 16.1% | SK-MEL-28 melanoma 30.7% | EKVX NSCLC 14.2% | SN12C renal 15.4% | TK-10 renal 27.8% | CCRF-CEM leukemia 16.7% | MOLT-4 leukemia 27.7%

CCCCCCNC(=O)Oc1ccc(/C(=C(/C)Cc2ccc(OC)cc2)c2ccc(OCCN3CCCCC3)cc2)cc1
inactive: HCT-15 colon 31.6% | HT29 colon 19.5% | SNB-75 CNS 66.7% | SNB-19 CNS 86.3% | U251 CNS 63.1% | PC-3 prostate 76.4% | SK-MEL-5 melanoma 80.4% | UACC-62 melanoma 88.4% | LOX IMVI melanoma 82.9% | SK-MEL-28 melanoma 96.8% | SK-MEL-2 melanoma 101% | EKVX NSCLC 81.9% | SN12C renal 80.1% | UO-31 renal 58.5% | TK-10 renal 89.8% | ACHN renal 99.5% | CCRF-CEM leukemia 72% | MOLT-4 leukemia 69.3%

Cc1ccc([C@@H]2C[C@H](O)Cc3ccccc3N2)s1
inactive: HCT-15 colon 94.1% | HT29 colon 117% | SNB-75 CNS 98.4% | SNB-19 CNS 120% | U251 CNS 99.6% | PC-3 prostate 92% | SK-MEL-5 melanoma 105% | UACC-62 melanoma 117% | LOX IMVI melanoma 101% | SK-MEL-28 melanoma 116% | SK-MEL-2 melanoma 141% | EKVX NSCLC 97.6% | UO-31 renal 94.5% | TK-10 renal 119% | ACHN renal 104% | CAKI-1 renal 94.8% | A498 renal 91.2% | CCRF-CEM leukemia 105% | MOLT-4 leukemia 95.7%

O=C(Oc1ccccc1)c1ccccc1Cl
active: CCRF-CEM leukemia -11.9%
inactive: HCT-15 colon 98% | HT29 colon 118% | SNB-75 CNS 89.6% | SNB-19 CNS 104% | U251 CNS 98.5% | PC-3 prostate 95% | SK-MEL-5 melanoma 104% | UACC-62 melanoma 107% | LOX IMVI melanoma 107% | SK-MEL-28 melanoma 107% | SK-MEL-2 melanoma 123% | EKVX NSCLC 99.6% | SN12C renal 107% | UO-31 renal 96.7% | TK-10 renal 111% | ACHN renal 102% | MOLT-4 leukemia 110%

CCN(CCO)CCNc1ccc(C)c2sc3cc(OC)ccc3c(=O)c12
inactive: HCT-15 colon 41.1% | HT29 colon 33.1% | SNB-75 CNS 70.9% | SNB-19 CNS 67.7% | U251 CNS 54% | PC-3 prostate 71.2% | SK-MEL-5 melanoma 80.6% | UACC-62 melanoma 98.9% | LOX IMVI melanoma 50.7% | SK-MEL-28 melanoma 94.2% | SK-MEL-2 melanoma 99.1% | EKVX NSCLC 86.4% | SN12C renal 55.9% | UO-31 renal 49.4% | TK-10 renal 79.3% | ACHN renal 36.8% | CCRF-CEM leukemia 47.9% | MOLT-4 leukemia 21.7%

O=C1C(=O)c2ccccc2C(O)=C1CCCc1ccc(Oc2ccccc2)cc1
inactive: HCT-15 colon 74.1% | HT29 colon 113% | SNB-75 CNS 71.2% | SNB-19 CNS 62% | U251 CNS 36.1% | PC-3 prostate 37.5% | SK-MEL-5 melanoma 55.1% | UACC-62 melanoma 36.5% | LOX IMVI melanoma 38.9% | SK-MEL-28 melanoma 74.8% | SK-MEL-2 melanoma 72.5% | SN12C renal 77.8% | UO-31 renal 43.5% | TK-10 renal 90.7% | ACHN renal 59.4% | CAKI-1 renal 43.3% | A498 renal 66.1% | CCRF-CEM leukemia 32.1% | MOLT-4 leukemia 50.3%

O=C(NCCNCCO)c1cc([N+](=O)[O-])cc([N+](=O)[O-])c1O
inactive: HCT-15 colon 106% | HT29 colon 104% | SNB-75 CNS 102% | SNB-19 CNS 102% | U251 CNS 99.3% | PC-3 prostate 99.7% | SK-MEL-5 melanoma 103% | UACC-62 melanoma 101% | LOX IMVI melanoma 99.1% | SK-MEL-28 melanoma 106% | SK-MEL-2 melanoma 117% | SN12C renal 96.1% | UO-31 renal 95.9% | TK-10 renal 101% | ACHN renal 107% | CAKI-1 renal 100% | A498 renal 106% | CCRF-CEM leukemia 94.3% | MOLT-4 leukemia 102%

CCC(C)CC(N)O (stereo not drawn)
inactive: HCT-15 colon 103% | HT29 colon 111% | SNB-75 CNS 106% | SNB-19 CNS 106% | U251 CNS 106% | PC-3 prostate 111% | SK-MEL-5 melanoma 99.9% | UACC-62 melanoma 104% | LOX IMVI melanoma 110% | SK-MEL-28 melanoma 102% | SK-MEL-2 melanoma 128% | SN12C renal 109% | UO-31 renal 101% | TK-10 renal 99% | ACHN renal 106% | CAKI-1 renal 110% | A498 renal 109% | CCRF-CEM leukemia 115% | MOLT-4 leukemia 106%

O=C(Nc1ccc(Cl)c(Cl)c1)O/N=C\c1c(Cl)ccc([N+](=O)[O-])c1Cl
active: HCT-15 colon -3.17% | HT29 colon -73% | U251 CNS 3.06% | PC-3 prostate -8.42% | UACC-62 melanoma -63.5% | LOX IMVI melanoma -82.1% | SK-MEL-28 melanoma -12.3% | SK-MEL-2 melanoma -4.77% | SN12C renal -52.4% | UO-31 renal -32.6% | TK-10 renal -97.2% | ACHN renal -59.5% | CAKI-1 renal 7.78% | CCRF-CEM leukemia -19.3% | MOLT-4 leukemia -32.9%
inactive: SNB-75 CNS 16.9% | SNB-19 CNS 49.5% | SK-MEL-5 melanoma 48.3% | A498 renal 46%

Cc1ccc(NCc2cn(-c3ccc(C(=O)O)cc3)nc2-c2ccc(C(=O)O)cc2)cc1
inactive: HCT-15 colon 110% | HT29 colon 97.4% | SNB-75 CNS 96.7% | SNB-19 CNS 104% | U251 CNS 97.1% | PC-3 prostate 106% | SK-MEL-5 melanoma 108% | UACC-62 melanoma 103% | LOX IMVI melanoma 94.6% | SK-MEL-28 melanoma 112% | SK-MEL-2 melanoma 94.3% | EKVX NSCLC 106% | SN12C renal 108% | UO-31 renal 90.6% | TK-10 renal 99% | ACHN renal 108% | CCRF-CEM leukemia 104% | MOLT-4 leukemia 105%

CCN(CC)CCCC(C)Nc1c(C)cnc2cc(Cl)c(C)cc12 (stereo not drawn)
inactive: HCT-15 colon 86.8% | HT29 colon 40% | SNB-75 CNS 95.5% | SNB-19 CNS 99.9% | U251 CNS 84.7% | PC-3 prostate 87.8% | SK-MEL-5 melanoma 90.2% | UACC-62 melanoma 109% | LOX IMVI melanoma 81.2% | SK-MEL-28 melanoma 85.4% | SK-MEL-2 melanoma 117% | SN12C renal 94.5% | UO-31 renal 66.8% | TK-10 renal 90.5% | ACHN renal 94% | CAKI-1 renal 80.6% | A498 renal 83.2% | CCRF-CEM leukemia 62.2% | MOLT-4 leukemia 62.7%

O=C1C(Br)=CC2C1C1C3CCC3C2(Br)C12OCCO2 (stereo not drawn)
inactive: HCT-15 colon 19% | SNB-75 CNS 56.3% | SNB-19 CNS 81% | U251 CNS 35.3% | PC-3 prostate 32% | SK-MEL-5 melanoma 67.3% | UACC-62 melanoma 54.9% | SK-MEL-28 melanoma 55.7% | SK-MEL-2 melanoma 21.7% | SN12C renal 41.8% | UO-31 renal 62% | TK-10 renal 28.8% | ACHN renal 32.5% | A498 renal 52.4% | MOLT-4 leukemia 15.7%
active: HT29 colon 8.84% | LOX IMVI melanoma 8.55% | CAKI-1 renal -19.3% | CCRF-CEM leukemia -3.12%

CNCCCNCCCCNCCCN1C(=O)c2ccc3c4c(ccc(c24)C1=O)C(=O)N(CCCNCc1ccccc1OC)C3=O
active: HT29 colon 4.56% | SNB-75 CNS -0.885% | UACC-62 melanoma -1.88% | LOX IMVI melanoma 8.88% | SK-MEL-28 melanoma -9.35%
inactive: HCT-15 colon 46.8% | SNB-19 CNS 36% | U251 CNS 41.2% | PC-3 prostate 58.7% | SK-MEL-5 melanoma 10.7% | SK-MEL-2 melanoma 14% | SN12C renal 24.6% | UO-31 renal 16.8% | TK-10 renal 41.9% | ACHN renal 26% | CAKI-1 renal 28.6% | A498 renal 45.1% | CCRF-CEM leukemia 45.8% | MOLT-4 leukemia 24.9%

Cc1sc(NC(=O)c2ccc(C(C)(C)C)cc2)c(C(=O)O)c1C
inactive: HCT-15 colon 45.9% | HT29 colon 82% | SNB-75 CNS 85.5% | SNB-19 CNS 51% | U251 CNS 17% | PC-3 prostate 53.7% | SK-MEL-5 melanoma 73.3% | UACC-62 melanoma 98.4% | LOX IMVI melanoma 68.9% | SK-MEL-28 melanoma 110% | SK-MEL-2 melanoma 103% | EKVX NSCLC 51.1% | UO-31 renal 89.9% | TK-10 renal 68.4% | ACHN renal 38.8% | CAKI-1 renal 41.9% | A498 renal 78.6% | CCRF-CEM leukemia 48.7% | MOLT-4 leukemia 50.3%

C=CCNC(=S)NNc1ccc([N+](=O)[O-])cn1
inactive: HCT-15 colon 100% | HT29 colon 90.5% | SNB-75 CNS 81.8% | SNB-19 CNS 103% | U251 CNS 101% | PC-3 prostate 100% | SK-MEL-5 melanoma 94.3% | UACC-62 melanoma 99.3% | LOX IMVI melanoma 82% | SK-MEL-28 melanoma 106% | SK-MEL-2 melanoma 94.4% | EKVX NSCLC 99.9% | SN12C renal 100% | UO-31 renal 83.7% | TK-10 renal 104% | ACHN renal 104% | CCRF-CEM leukemia 71.2% | MOLT-4 leukemia 99.4%

O=C(/C=C\c1ccc(NCc2ccc(C(=O)O)cc2)cc1)CCl
active: LOX IMVI melanoma 5.63% | CCRF-CEM leukemia -8.72% | MOLT-4 leukemia 6.28%
inactive: HCT-15 colon 72.4% | HT29 colon 84.9% | SNB-75 CNS 91.1% | SNB-19 CNS 96.7% | U251 CNS 84.5% | PC-3 prostate 96.2% | SK-MEL-5 melanoma 100% | UACC-62 melanoma 84.2% | SK-MEL-28 melanoma 104% | SK-MEL-2 melanoma 97% | SN12C renal 79.7% | UO-31 renal 78.6% | TK-10 renal 93.4% | ACHN renal 93.3% | CAKI-1 renal 105% | A498 renal 55.6%
